Common to all, as to assay: DAPPL (digital affinity profiling via proximity ligation, sequencing); 10 mM Tris-HCl pH 7.5, 50 mM NaCl, 1 mM DTT, 4% glycerol, room temperature, 30 min; GST-TFs on glutathione beads, 16-mer random dsDNA library, 0.1% formaldehyde crosslink after washing; high values mean tight binding
One assay has as its target T1, FLI1 (Homo sapiens, UniProt Q01543 1-452).
T1 sequence: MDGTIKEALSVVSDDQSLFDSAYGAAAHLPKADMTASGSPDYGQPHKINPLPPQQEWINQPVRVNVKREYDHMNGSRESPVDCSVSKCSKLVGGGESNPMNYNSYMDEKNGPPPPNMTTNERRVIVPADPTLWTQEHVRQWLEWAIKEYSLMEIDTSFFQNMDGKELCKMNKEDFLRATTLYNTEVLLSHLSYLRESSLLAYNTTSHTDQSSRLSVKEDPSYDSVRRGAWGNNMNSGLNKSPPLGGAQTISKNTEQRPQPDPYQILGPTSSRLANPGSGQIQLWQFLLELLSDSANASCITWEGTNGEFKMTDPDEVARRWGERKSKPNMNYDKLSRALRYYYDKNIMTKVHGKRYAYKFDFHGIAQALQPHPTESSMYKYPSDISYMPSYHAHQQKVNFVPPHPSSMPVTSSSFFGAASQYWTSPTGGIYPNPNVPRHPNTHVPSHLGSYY
The settings on record: protein: recombinant; tags: N-terminal GST; dsDNA, one strand shown. The method, boiled down:
(§1)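 Pools were built from human transcription factors expressed in yeast as GST fusions, captured on glutathione beads and DNA-barcoded, along with a tag-only sample. Incubation with 200 nmole of a 16-mer random double-stranded DNA library lasted 30 min at room temperature in Tris/NaCl/DTT/glycerol buffer, and was followed by washing, 0.1% formaldehyde crosslinking, proximity ligation, PCR amplification and Illumina NextSeq500 sequencing. Binding signal is the quotient of each hexamer's read frequency for a factor and its frequency for the tag-only sample.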

In a further assay the target is T2, ELK1 (Homo sapiens, UniProt P19419 1-428).
T2 sequence: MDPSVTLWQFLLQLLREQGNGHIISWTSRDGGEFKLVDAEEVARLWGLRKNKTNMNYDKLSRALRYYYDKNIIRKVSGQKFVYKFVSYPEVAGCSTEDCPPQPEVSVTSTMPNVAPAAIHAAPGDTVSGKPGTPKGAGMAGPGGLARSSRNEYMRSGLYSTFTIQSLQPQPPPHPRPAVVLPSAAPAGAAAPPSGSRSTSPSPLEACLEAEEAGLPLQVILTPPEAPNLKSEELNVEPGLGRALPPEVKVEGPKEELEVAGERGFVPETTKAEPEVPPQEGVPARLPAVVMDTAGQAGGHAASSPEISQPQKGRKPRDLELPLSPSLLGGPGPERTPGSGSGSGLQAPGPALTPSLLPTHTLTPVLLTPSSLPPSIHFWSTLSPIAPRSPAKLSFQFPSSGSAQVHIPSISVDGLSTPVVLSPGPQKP
The settings on record: protein: recombinant; tags: N-terminal GST; dsDNA, one strand shown. The method, boiled down:
as §1

The next assay concerns the target T3, GABPA (Homo sapiens, UniProt Q06546 1-454).
T3 sequence: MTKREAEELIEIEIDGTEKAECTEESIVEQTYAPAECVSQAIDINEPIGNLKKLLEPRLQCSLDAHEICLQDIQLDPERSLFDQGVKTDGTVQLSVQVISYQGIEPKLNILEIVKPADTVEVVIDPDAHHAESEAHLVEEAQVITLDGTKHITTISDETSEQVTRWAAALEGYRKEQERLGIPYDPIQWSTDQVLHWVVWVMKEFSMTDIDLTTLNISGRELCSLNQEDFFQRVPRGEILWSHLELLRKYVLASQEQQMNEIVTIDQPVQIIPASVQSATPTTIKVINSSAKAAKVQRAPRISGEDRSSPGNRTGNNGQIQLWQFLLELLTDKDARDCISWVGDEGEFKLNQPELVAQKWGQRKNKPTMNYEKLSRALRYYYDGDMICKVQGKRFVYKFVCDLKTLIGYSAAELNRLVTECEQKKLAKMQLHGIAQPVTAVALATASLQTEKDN
The settings on record: protein: recombinant; tags: N-terminal GST; dsDNA, one strand shown. The essentials:
as §1

For another assay, the target named is T4, ERG (Homo sapiens, UniProt P11308 1-479).
T4 sequence: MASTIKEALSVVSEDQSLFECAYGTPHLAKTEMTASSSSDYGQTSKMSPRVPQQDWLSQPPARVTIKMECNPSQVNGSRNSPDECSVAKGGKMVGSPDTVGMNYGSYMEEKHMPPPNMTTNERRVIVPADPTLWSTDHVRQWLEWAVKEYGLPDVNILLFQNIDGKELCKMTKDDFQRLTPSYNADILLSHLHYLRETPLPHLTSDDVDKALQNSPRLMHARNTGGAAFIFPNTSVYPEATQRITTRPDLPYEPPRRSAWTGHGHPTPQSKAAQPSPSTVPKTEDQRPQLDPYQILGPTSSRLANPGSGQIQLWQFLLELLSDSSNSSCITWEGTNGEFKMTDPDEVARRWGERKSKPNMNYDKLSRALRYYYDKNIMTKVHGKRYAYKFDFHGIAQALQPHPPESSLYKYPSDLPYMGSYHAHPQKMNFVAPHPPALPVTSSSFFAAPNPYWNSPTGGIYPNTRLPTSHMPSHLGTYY
The settings on record: protein: recombinant; tags: N-terminal GST; dsDNA, one strand shown. The essentials: as §1

In the next assay the target is ELF1 (Homo sapiens, UniProt P32519 1-619). The settings on record: protein: recombinant; tags: N-terminal GST; dsDNA, one strand shown. The essentials: as §1
The target in the next assay is T5, EHF (Homo sapiens, UniProt Q9NZC4 1-300).
T5 sequence: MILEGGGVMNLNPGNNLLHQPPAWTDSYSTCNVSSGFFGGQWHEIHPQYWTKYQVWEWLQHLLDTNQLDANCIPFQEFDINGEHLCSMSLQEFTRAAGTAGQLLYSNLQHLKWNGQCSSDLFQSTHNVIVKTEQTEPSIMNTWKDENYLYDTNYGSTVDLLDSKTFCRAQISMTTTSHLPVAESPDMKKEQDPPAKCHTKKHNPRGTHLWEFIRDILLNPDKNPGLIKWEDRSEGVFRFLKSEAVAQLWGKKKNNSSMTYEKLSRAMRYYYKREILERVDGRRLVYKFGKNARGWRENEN
The settings on record: protein: recombinant; tags: N-terminal GST; dsDNA, one strand shown. The method, boiled down:
as §1

In a further assay the target is SPI1 (Homo sapiens, UniProt P17947 1-270). The following applies: protein: recombinant; tags: N-terminal GST; dsDNA, one strand shown. The method, boiled down: as §1
For a further assay, the target named is SPIB (Homo sapiens, UniProt Q01892 1-262). The settings on record: protein: recombinant; tags: N-terminal GST; dsDNA, one strand shown. The method, boiled down:
as §1

In another assay the target is T6, ELK3 (Homo sapiens, UniProt P41970 1-407).
T6 sequence: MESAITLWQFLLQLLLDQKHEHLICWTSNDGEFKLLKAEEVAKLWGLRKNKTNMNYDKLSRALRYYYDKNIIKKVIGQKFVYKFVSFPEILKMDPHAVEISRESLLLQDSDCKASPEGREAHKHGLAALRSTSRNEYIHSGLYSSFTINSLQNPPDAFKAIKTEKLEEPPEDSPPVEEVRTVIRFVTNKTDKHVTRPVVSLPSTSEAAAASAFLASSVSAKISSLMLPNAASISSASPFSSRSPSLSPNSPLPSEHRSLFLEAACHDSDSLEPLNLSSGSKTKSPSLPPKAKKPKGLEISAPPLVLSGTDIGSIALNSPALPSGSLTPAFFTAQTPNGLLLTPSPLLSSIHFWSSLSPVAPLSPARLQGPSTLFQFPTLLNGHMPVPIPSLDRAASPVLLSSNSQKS
The following applies: protein: recombinant; tags: N-terminal GST; dsDNA, one strand shown. The method, boiled down: as §1

Another assay concerns the target T7, FEV (Homo sapiens, UniProt Q99581 1-238).
T7 sequence: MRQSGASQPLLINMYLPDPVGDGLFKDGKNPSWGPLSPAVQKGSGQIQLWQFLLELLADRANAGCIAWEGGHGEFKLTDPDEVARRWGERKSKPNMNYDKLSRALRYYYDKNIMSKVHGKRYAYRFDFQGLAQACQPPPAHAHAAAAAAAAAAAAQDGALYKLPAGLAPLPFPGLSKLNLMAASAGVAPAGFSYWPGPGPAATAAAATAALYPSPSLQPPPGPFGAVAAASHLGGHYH
The following applies: protein: recombinant; tags: N-terminal GST; dsDNA, one strand shown. The essentials:
as §1

The next assay addresses ETV5 (Homo sapiens, UniProt P41161 1-510). The settings on record: protein: recombinant; tags: N-terminal GST; dsDNA, one strand shown. The essentials:
as §1

The target of the next assay is HSF1 (Homo sapiens, UniProt Q00613 1-529). The settings on record: protein: recombinant; tags: N-terminal GST; chain copies: 3; dsDNA, one strand shown. The method, boiled down:
as §1

In the next assay the target is T8, SPIC (Homo sapiens, UniProt Q8N5J4 1-248).
T8 sequence: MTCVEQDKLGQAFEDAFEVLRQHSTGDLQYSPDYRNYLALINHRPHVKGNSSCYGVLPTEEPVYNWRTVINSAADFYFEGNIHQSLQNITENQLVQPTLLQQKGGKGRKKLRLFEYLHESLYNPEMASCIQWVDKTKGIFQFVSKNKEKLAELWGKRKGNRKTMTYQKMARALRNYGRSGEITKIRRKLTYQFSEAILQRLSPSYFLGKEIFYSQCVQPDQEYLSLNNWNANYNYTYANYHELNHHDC
The following applies: protein: recombinant; tags: N-terminal GST; dsDNA, one strand shown. The method, boiled down:
as §1

The target in a further assay is ELF4 (Homo sapiens, UniProt Q99607 1-663). The following applies: protein: recombinant; tags: N-terminal GST; dsDNA, one strand shown. The essentials: as §1
Another assay has as its target T9, ELK4 (Homo sapiens, UniProt P28324-2 1-405).
T9 sequence: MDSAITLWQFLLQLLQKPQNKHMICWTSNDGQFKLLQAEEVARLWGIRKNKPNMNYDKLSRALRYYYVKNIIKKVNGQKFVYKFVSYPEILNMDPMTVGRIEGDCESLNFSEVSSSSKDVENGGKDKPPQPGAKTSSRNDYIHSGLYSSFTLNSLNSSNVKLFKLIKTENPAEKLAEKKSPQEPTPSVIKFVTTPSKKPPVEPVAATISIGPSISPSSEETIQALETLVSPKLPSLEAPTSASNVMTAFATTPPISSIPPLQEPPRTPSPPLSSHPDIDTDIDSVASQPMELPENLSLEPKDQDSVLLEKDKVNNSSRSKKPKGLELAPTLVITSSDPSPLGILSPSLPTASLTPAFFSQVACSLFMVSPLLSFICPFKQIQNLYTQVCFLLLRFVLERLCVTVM
The following applies: protein: recombinant; tags: N-terminal GST; dsDNA, one strand shown. The method, boiled down: as §1

The next assay addresses T10, ETV2 (Homo sapiens, UniProt O00321 1-342).
T10 sequence: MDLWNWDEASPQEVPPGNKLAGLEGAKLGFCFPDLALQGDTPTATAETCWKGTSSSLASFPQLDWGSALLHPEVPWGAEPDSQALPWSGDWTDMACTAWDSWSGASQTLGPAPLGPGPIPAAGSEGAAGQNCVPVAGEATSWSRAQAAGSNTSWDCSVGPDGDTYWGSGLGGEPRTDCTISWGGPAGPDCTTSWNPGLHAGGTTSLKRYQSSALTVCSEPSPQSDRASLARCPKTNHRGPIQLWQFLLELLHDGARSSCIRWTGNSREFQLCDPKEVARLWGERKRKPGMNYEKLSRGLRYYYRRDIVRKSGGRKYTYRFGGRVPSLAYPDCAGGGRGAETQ
The settings on record: protein: recombinant; tags: N-terminal GST; dsDNA, one strand shown. The method, boiled down: as §1

For another assay, the target named is T11, ELF3 (Homo sapiens, UniProt P78545 1-371).
T11 sequence: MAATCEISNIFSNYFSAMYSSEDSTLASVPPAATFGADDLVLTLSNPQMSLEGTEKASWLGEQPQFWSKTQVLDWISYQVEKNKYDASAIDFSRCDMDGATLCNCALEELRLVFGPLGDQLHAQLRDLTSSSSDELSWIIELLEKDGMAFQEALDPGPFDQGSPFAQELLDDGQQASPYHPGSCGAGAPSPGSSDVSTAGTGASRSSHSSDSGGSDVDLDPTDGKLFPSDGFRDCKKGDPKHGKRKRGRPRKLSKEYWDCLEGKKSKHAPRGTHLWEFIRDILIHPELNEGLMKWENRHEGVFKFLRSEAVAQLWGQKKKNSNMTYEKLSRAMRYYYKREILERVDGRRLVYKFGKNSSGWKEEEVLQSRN
The following applies: protein: recombinant; tags: N-terminal GST; dsDNA, one strand shown. The method, boiled down:
as §1

Another assay deals with CRX (Homo sapiens, UniProt O43186 1-299). The settings on record: protein: recombinant; tags: N-terminal GST; dsDNA, one strand shown. The essentials: as §1
Another assay has as its target ETV1 (Homo sapiens, UniProt P50549 1-477). The following applies: protein: recombinant; tags: N-terminal GST; dsDNA, one strand shown. The method, boiled down:
as §1

Sequence of SPIB (Q01892 whole entry): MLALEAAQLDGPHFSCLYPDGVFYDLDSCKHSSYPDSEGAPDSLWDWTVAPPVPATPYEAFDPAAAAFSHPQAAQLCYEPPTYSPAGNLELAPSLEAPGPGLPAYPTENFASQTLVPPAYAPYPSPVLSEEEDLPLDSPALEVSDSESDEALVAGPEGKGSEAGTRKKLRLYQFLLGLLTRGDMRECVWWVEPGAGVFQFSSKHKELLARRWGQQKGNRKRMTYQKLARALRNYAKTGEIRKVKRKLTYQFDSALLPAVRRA
Sequence of HSF1 (Q00613 whole entry): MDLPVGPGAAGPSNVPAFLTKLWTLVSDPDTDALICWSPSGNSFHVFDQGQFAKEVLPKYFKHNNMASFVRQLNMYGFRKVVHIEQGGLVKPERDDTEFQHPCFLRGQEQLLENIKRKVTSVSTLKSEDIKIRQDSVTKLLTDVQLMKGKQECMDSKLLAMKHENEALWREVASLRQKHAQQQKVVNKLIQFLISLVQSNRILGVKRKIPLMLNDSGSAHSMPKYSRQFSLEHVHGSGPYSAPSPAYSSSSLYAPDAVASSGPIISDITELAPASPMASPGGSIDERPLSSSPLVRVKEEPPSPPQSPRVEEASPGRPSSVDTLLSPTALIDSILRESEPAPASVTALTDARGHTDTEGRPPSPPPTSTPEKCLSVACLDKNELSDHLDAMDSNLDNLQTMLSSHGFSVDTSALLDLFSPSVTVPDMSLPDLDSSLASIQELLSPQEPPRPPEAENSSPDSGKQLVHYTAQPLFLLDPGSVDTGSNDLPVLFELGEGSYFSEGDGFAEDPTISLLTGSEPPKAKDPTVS
Sequence of CRX (O43186 whole entry): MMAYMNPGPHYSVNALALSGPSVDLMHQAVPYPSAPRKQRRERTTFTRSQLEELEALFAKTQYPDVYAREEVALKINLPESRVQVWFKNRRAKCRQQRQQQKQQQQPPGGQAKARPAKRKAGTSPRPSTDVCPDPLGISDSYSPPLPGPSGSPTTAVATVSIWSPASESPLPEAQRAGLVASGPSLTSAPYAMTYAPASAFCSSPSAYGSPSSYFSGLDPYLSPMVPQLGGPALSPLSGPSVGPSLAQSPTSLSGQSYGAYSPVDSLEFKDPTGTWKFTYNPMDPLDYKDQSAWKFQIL
Sequence of ELF4 (Q99607 whole entry): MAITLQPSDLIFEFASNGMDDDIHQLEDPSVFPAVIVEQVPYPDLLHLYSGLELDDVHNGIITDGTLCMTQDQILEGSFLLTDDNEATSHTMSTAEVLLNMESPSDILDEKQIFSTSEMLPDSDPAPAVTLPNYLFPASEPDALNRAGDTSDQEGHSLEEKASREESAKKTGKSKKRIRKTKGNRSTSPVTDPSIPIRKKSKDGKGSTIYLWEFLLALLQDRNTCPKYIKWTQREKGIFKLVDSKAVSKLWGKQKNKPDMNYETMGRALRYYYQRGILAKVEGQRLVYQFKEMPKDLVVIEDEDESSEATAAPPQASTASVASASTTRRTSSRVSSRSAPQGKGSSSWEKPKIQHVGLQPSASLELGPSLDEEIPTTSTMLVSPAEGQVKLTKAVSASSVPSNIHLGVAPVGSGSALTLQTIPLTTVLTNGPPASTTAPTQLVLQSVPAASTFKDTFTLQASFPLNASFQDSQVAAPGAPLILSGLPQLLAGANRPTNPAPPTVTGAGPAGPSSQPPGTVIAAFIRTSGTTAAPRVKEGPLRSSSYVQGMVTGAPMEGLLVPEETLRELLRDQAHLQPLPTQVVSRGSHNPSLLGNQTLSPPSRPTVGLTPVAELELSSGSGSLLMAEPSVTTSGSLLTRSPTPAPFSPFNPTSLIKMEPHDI
Sequence of ETV1 (P50549 whole entry): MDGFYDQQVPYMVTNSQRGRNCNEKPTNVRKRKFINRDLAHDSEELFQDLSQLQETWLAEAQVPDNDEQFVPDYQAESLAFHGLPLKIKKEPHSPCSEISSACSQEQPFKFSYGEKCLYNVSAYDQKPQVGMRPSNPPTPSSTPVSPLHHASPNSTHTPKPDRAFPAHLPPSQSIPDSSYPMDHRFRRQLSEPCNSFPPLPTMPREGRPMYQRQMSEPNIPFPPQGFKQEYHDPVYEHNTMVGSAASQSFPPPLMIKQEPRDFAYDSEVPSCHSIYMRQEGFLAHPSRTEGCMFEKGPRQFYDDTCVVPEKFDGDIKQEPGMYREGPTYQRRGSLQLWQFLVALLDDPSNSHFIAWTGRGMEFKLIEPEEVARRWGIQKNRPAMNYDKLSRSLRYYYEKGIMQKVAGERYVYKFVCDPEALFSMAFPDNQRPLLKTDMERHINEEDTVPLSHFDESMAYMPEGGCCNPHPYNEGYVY
Sequence of ELF1 (P32519 whole entry): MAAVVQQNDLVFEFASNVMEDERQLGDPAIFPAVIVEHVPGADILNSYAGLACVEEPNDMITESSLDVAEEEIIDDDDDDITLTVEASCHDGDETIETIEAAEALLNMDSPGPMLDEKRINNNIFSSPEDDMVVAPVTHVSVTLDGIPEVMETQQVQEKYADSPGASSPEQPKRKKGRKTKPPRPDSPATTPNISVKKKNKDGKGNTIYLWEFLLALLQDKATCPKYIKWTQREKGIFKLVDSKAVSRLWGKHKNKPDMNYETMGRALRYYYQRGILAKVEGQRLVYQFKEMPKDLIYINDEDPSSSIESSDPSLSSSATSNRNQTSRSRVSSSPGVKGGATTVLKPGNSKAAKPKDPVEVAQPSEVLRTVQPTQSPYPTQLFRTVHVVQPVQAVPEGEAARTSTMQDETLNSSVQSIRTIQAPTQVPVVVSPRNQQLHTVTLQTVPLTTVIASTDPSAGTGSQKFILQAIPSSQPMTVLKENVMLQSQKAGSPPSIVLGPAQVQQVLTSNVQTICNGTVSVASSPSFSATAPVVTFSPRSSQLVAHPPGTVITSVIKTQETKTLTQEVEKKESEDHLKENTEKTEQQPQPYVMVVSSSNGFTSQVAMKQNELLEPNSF
Sequence of ETV5 (P41161 whole entry): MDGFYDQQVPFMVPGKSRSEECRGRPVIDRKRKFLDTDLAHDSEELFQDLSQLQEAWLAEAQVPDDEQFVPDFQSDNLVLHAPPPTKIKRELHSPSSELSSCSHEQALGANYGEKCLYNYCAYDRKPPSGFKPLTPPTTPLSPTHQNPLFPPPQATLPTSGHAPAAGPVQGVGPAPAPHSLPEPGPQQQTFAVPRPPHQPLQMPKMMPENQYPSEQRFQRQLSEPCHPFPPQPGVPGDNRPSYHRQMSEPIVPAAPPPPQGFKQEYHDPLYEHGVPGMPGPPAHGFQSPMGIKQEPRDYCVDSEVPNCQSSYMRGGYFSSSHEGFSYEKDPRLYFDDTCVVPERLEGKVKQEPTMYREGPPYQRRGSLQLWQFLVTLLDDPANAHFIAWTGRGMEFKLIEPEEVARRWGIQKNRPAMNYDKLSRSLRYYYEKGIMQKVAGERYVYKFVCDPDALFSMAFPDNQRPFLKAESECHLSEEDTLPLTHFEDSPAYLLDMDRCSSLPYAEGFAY

Turning to GCTCGA, the binding signal is 1.22 fold enrichment (6-mer frequency, TF over GST control) with FLI1; 1.12 fold enrichment (6-mer frequency, TF over GST control) with ELK1; 1.15 fold enrichment (6-mer frequency, TF over GST control) with GABPA; 1.2 fold enrichment (6-mer frequency, TF over GST control) in the assay with ERG; 1.21 fold enrichment (6-mer frequency, TF over GST control) with ELF1; 1.19 fold enrichment (6-mer frequency, TF over GST control) in the assay with EHF. The binding signal with SPI1 was 1.22 fold enrichment (6-mer frequency, TF over GST control); in the assay with SPIB, 1.24 fold enrichment (6-mer frequency, TF over GST control); in the assay with ELK3, 1.13 fold enrichment (6-mer frequency, TF over GST control); with FEV, 1.25 fold enrichment (6-mer frequency, TF over GST control); with ETV5, 1.22 fold enrichment (6-mer frequency, TF over GST control); with HSF1, 1.74 fold enrichment (6-mer frequency, TF over GST control). In addition, the binding signal in the assay with SPIC was 1.31 fold enrichment (6-mer frequency, TF over GST control); with ELF4 it was 1.25 fold enrichment (6-mer frequency, TF over GST control); with ELK4, 1.29 fold enrichment (6-mer frequency, TF over GST control); with ETV2, 1.07 fold enrichment (6-mer frequency, TF over GST control); in the assay with ELF3, 1.24 fold enrichment (6-mer frequency, TF over GST control); with CRX, 1.17 fold enrichment (6-mer frequency, TF over GST control). Besides, the binding signal with ETV1 was 1.07 fold enrichment (6-mer frequency, TF over GST control).

For the origin of these results see PMC7862700, “An all-to-all approach to the identification of sequence-specific readers for epigenetic DNA modifications on cytosine”.
